For 18 compounds, inhibition results are on record in PubChem BioAssay AID588651 (The Scripps Research Institute Molecular Screening Center, 2011).

A number with no mark means an inactive call. Calls of active or inactive are those of the source. Cut-off read from the data, not from the text of the source: active = inhibition above about 65%; inactive = the rest.

A word on the inhibition: it is how much of the control response was suppressed.

This test deals with Fam108b. Nature of the test: Fam108b inhibition by ABPP, late-stage follow-up, biochemical, gel-based ABPP, recombinant soluble Fam108b, HTS hits, complex proteome (AID 588651).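 Note: Fam108b spiked into mouse brain membrane proteome.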 The settings on record: FP-rhodamine labeling in proteome, at 20 µM, hits give high values.

Turning to `O=C(Nc1ccc(-c2csc(Nc3ccc(Cl)cc3)n2)cc1)c1cccc(C(F)(F)F)c1`, the inhibition is 95% (active).

`Cc1cc(C)nc(SCc2ccc(C(=O)NN=Cc3cccc(O)c3O)cc2)n1`: the inhibition is 30%.

As to `O=[N+]([O-])c1ccc(NN=Cc2ccccc2O)cc1`, the inhibition was 0%.

With `Cc1c(O)ccc(C=NNc2nc(-c3cccnc3)nc3ccccc23)c1O`, the inhibition was 85% (active).

Consider `Cc1cc(C(C#N)c2ccc(Cl)cc2)c(Cl)cc1NC(=O)c1cc(I)cc(I)c1O` (stereo not drawn), for which the inhibition is 50%.

For the compound `CCOC(=O)c1sc(NC(=O)Nc2ccc(Cl)cc2)cc1C`, the inhibition is 0%.

In the case of `Nc1ccc2nc(-c3cccc(-c4nc5ccc(N)cc5[nH]4)c3)[nH]c2c1`, the inhibition is 30%.

For `Clc1ccccc1C(c1ccccc1)(c1ccccc1)n1ccnc1`, the inhibition was 0%.

Turning to `Brc1ccc(-c2csc(Nc3nc(-c4ccc(Br)cc4)cs3)n2)cc1`, the inhibition is 50%.

`O=C(CCCSc1ccccc1)Nc1nc(-c2ccco2)c(-c2ccco2)s1`: the inhibition was 0%.

As for `O=C1C(Cl)=C(N2CCC(C(=O)O)CC2)C(=O)c2ccccc21`, the inhibition is 0%.

`COc1ccc(-c2csc3nc(-c4ccccc4OC)oc(=O)c23)cc1`: the inhibition is 80% (active).

On to `O=c1cc(-c2ccc(O)c(-c3c(O)cc(O)c4c(=O)cc(-c5ccc(O)cc5)oc34)c2)oc2cc(O)cc(O)c12`, for which the inhibition was 95% (active).

Turning to `COc1ccc2oc(=O)c(-c3csc(Nc4cccc(O)c4)n3)cc2c1`, the inhibition was 0%.

On to `Cn1c2ccccc2c2cc(C=NNC(=O)c3cc(O)ccc3O)ccc21`, for which the inhibition was 80% (active).

In the case of `Cc1ccc(S(=O)(=O)Nc2ccccc2C(=O)Nc2nc(-c3ccc(F)cc3)cs2)cc1`, the inhibition was 40%.

Consider `CCOc1cc(/C=C2\C(=O)N(c3nc(-c4ccc(Br)cc4)cs3)N=C2c2ccccc2)ccc1O`, for which the inhibition was 70% (active).

As to `CCNc1ccc2noc3c2c1C(=O)c1ccccc1-3`, the inhibition is 0%.
